# ± gives the standard deviation of the averaged measurements.
# Tests used:
# Assay in all cases: promoter activity interaction Z-score (Lux/OD deviation from empty-vector control); higher = stronger promoter induction by the compound
# [1] = test system: E. coli BW25113 acrABp lux reporter
# Summary of the method: (§1)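 E. coli BW25113 (wild type or marA, soxS or rob deletion) carrying low-copy luxCDABE promoter reporters grew in 40 µl LB Lennox in 384-well plates at 37°C. Each compound was tested at four 1:2 dilutions in biological duplicates. OD600 and luminescence were read every 30 min for 12 h. Areas were taken over 0–8 h (wild type) or 1–9 h (mutants), and wells below 10% of median growth area were removed. The score is the Z-transformed residual of growth-normalised luminescence fitted against the empty-vector control.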
# [2] = test system: E. coli BW25113 micFp lux reporter
# Summary of the method: as §1
# [3] = test system: E. coli BW25113 ompFp lux reporter
# Summary of the method: as §1
# [4] = test system: E. coli BW25113 robp lux reporter
# Summary of the method: as §1
# [5] = test system: E. coli BW25113 soxSp lux reporter
# Summary of the method: as §1
# [6] = test system: E. coli BW25113 tolCp lux reporter
# Summary of the method: as §1
# [7] = 2.4 µg/ml, genetic background: wild type
# [8] = 2.4 µg/ml, genetic background: ΔmarA
# [9] = 2.4 µg/ml, genetic background: Δrob
# [10] = 2.4 µg/ml, genetic background: ΔsoxS
# [11] = 4.8 µg/ml, genetic background: wild type
# [12] = 4.8 µg/ml, genetic background: ΔmarA
# [13] = 4.8 µg/ml, genetic background: Δrob
# [14] = 4.8 µg/ml, genetic background: ΔsoxS
# [15] = 9.5 µg/ml, genetic background: wild type
# [16] = 9.5 µg/ml, genetic background: ΔmarA
# [17] = 9.5 µg/ml, genetic background: Δrob
# [18] = 9.5 µg/ml, genetic background: ΔsoxS
# [19] = 19 µg/ml, genetic background: wild type
# [20] = 19 µg/ml, genetic background: ΔmarA
# [21] = 19 µg/ml, genetic background: Δrob
# [22] = 19 µg/ml, genetic background: ΔsoxS
structure (smiles),measurement,setting,value
CO[C@@H]1[C@@H](OC(N)=O)[C@@H](O)[C@H](Oc2ccc3c(O)c(NC(=O)c4ccc(O)c(CC=C(C)C)c4)c(=O)oc3c2C)OC1(C)C [Novobiocin],promoter activity interaction Z-score,[1]; [7],0.244 ± 0.011
same,promoter activity interaction Z-score,[1]; [8],-0.347 ± 1.3
same,promoter activity interaction Z-score,[1]; [9],0.848 ± 0.4
same,promoter activity interaction Z-score,[1]; [10],0.546 ± 0.036
same,promoter activity interaction Z-score,[1]; [11],0.442 ± 0.43
same,promoter activity interaction Z-score,[1]; [12],0.136 ± 0.95
same,promoter activity interaction Z-score,[1]; [13],1.49 ± 0.32
same,promoter activity interaction Z-score,[1]; [14],0.39 ± 0.16
same,promoter activity interaction Z-score,[1]; [15],0.927 ± 0.17
same,promoter activity interaction Z-score,[1]; [16],-0.164 ± 0.91
same,promoter activity interaction Z-score,[1]; [17],1.06 ± 0.42
same,promoter activity interaction Z-score,[1]; [18],1.16 ± 0.38
same,promoter activity interaction Z-score,[1]; [19],2.99 ± 1.6
same,promoter activity interaction Z-score,[1]; [20],0.0115
same,promoter activity interaction Z-score,[1]; [21],10.3 ± 1.3
same,promoter activity interaction Z-score,[1]; [22],4.62 ± 1.6
same,promoter activity interaction Z-score,[2]; [7],-0.408 ± 0.09
same,promoter activity interaction Z-score,[2]; [8],0.0296 ± 0.17
same,promoter activity interaction Z-score,[2]; [9],0.145 ± 0.073
same,promoter activity interaction Z-score,[2]; [10],-0.147 ± 0.056
same,promoter activity interaction Z-score,[2]; [11],0.134 ± 0.14
same,promoter activity interaction Z-score,[2]; [12],0.213 ± 0.017
same,promoter activity interaction Z-score,[2]; [13],0.0635 ± 0.05
same,promoter activity interaction Z-score,[2]; [14],-0.119 ± 0.12
same,promoter activity interaction Z-score,[2]; [15],0.284 ± 0.49
same,promoter activity interaction Z-score,[2]; [16],0.421 ± 0.17
same,promoter activity interaction Z-score,[2]; [17],0.245 ± 0.24
same,promoter activity interaction Z-score,[2]; [18],0.14 ± 0.16
same,promoter activity interaction Z-score,[2]; [19],1.5406 ± 0.00073
same,promoter activity interaction Z-score,[2]; [20],0.113 ± 0.18
same,promoter activity interaction Z-score,[2]; [21],-0.174 ± 0.2
same,promoter activity interaction Z-score,[2]; [22],1.4 ± 0.62
same,promoter activity interaction Z-score,[3]; [7],0.0673 ± 0.21
same,promoter activity interaction Z-score,[3]; [8],-0.291 ± 0.042
same,promoter activity interaction Z-score,[3]; [9],0.21 ± 0.083
same,promoter activity interaction Z-score,[3]; [10],-0.226 ± 0.19
same,promoter activity interaction Z-score,[3]; [11],0.318 ± 0.29
same,promoter activity interaction Z-score,[3]; [12],-0.339 ± 0.52
same,promoter activity interaction Z-score,[3]; [13],0.165 ± 0.0019
same,promoter activity interaction Z-score,[3]; [14],0.0876 ± 0.53
same,promoter activity interaction Z-score,[3]; [15],-0.446 ± 0.54
same,promoter activity interaction Z-score,[3]; [16],-1.53 ± 0.12
same,promoter activity interaction Z-score,[3]; [17],-1.13 ± 0.89
same,promoter activity interaction Z-score,[3]; [18],-0.424 ± 0.61
same,promoter activity interaction Z-score,[3]; [19],-1.63 ± 0.2
same,promoter activity interaction Z-score,[3]; [20],-1.87 ± 0.17
same,promoter activity interaction Z-score,[3]; [21],-2.05 ± 0.56
same,promoter activity interaction Z-score,[3]; [22],-1.87 ± 0.47
same,promoter activity interaction Z-score,[4]; [7],0.51 ± 0.35
same,promoter activity interaction Z-score,[4]; [8],0.679 ± 0.23
same,promoter activity interaction Z-score,[4]; [9],1.25 ± 0.25
same,promoter activity interaction Z-score,[4]; [10],0.985 ± 1.4
same,promoter activity interaction Z-score,[4]; [11],1.19 ± 0.16
same,promoter activity interaction Z-score,[4]; [12],1.57 ± 0.17
same,promoter activity interaction Z-score,[4]; [13],1.21 ± 0.23
same,promoter activity interaction Z-score,[4]; [14],1.76 ± 1.1
same,promoter activity interaction Z-score,[4]; [15],0.92 ± 0.12
same,promoter activity interaction Z-score,[4]; [16],1.41 ± 0.34
same,promoter activity interaction Z-score,[4]; [17],1.08 ± 0.13
same,promoter activity interaction Z-score,[4]; [18],1.88 ± 0.47
same,promoter activity interaction Z-score,[4]; [19],2.49 ± 0.18
same,promoter activity interaction Z-score,[4]; [20],2.71 ± 1.5
same,promoter activity interaction Z-score,[4]; [21],2.7 ± 1.2
same,promoter activity interaction Z-score,[4]; [22],2.56 ± 1.5
same,promoter activity interaction Z-score,[5]; [7],-0.136 ± 0.025
same,promoter activity interaction Z-score,[5]; [8],-0.0396 ± 0.014
same,promoter activity interaction Z-score,[5]; [9],0.132 ± 0.012
same,promoter activity interaction Z-score,[5]; [10],-0.0347 ± 0.41
same,promoter activity interaction Z-score,[5]; [11],0.0479 ± 0.082
same,promoter activity interaction Z-score,[5]; [12],-0.0499 ± 0.0013
same,promoter activity interaction Z-score,[5]; [13],0.0442 ± 0.016
same,promoter activity interaction Z-score,[5]; [14],0.0803 ± 0.2
same,promoter activity interaction Z-score,[5]; [15],-0.193 ± 0.16
same,promoter activity interaction Z-score,[5]; [16],-0.125 ± 0.18
same,promoter activity interaction Z-score,[5]; [17],0.00176 ± 0.065
same,promoter activity interaction Z-score,[5]; [18],0.0899 ± 0.22
same,promoter activity interaction Z-score,[5]; [19],-0.00867 ± 0.13
same,promoter activity interaction Z-score,[5]; [20],-0.000878 ± 0.32
same,promoter activity interaction Z-score,[5]; [21],-0.0162 ± 0.056
same,promoter activity interaction Z-score,[5]; [22],0.304 ± 0.35
same,promoter activity interaction Z-score,[6]; [7],0.183 ± 0.43
same,promoter activity interaction Z-score,[6]; [8],0.192 ± 0.74
same,promoter activity interaction Z-score,[6]; [9],0.95 ± 0.16
same,promoter activity interaction Z-score,[6]; [10],-0.793 ± 0.74
same,promoter activity interaction Z-score,[6]; [11],0.878 ± 0.85
same,promoter activity interaction Z-score,[6]; [12],1.47 ± 0.72
same,promoter activity interaction Z-score,[6]; [13],0.512 ± 0.0012
same,promoter activity interaction Z-score,[6]; [14],0.453 ± 0.65
same,promoter activity interaction Z-score,[6]; [15],0.713 ± 0.2
same,promoter activity interaction Z-score,[6]; [16],1.93 ± 0.4
same,promoter activity interaction Z-score,[6]; [17],1.26 ± 0.14
same,promoter activity interaction Z-score,[6]; [18],0.497 ± 0.4
same,promoter activity interaction Z-score,[6]; [19],1.73 ± 1.4
same,promoter activity interaction Z-score,[6]; [20],0.8 ± 2.4
same,promoter activity interaction Z-score,[6]; [21],2.44 ± 0.49
same,promoter activity interaction Z-score,[6]; [22],2 ± 0.17
